# Active and inactive are the calls of the source. Unless noted, the rule behind the calls is not given here.
# Key:
# [1] = tested on: Wnt5a (protein binding on small-molecule microarray); experiment: small molecules binding Wnt5a protein – biophysical, small-molecule microarray, 635/667 nm fluorescence, primary screen (AID 1142); details: 635 nm fluorescence, higher = more signal;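 note: fluorescence read at 667 nm with signal to noise per printed feature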
# [2] = ATP-based viability of Huh7 replicon cells – cell-based, CellTiter-Glo luminescence, basal, 48 h, cytotoxicity control for HCV replication inhibitor project, primary screen (AID 1143); details: higher = more signal, called active from +8 up or from −8 down;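 note: Huh7 hepatoma cells carrying a hepatitis C replication reporter with no stimulus; test concentration not given here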
# [3] = Pseudomonas biofilm growth suppression – PAO1 strain, BacTiter-Glo luminescence, LB-PBS, primary screen (AID 1144); details: P. aeruginosa PAO1 biofilm, 12 h, higher = more signal
# [4] = basal CRE-LacZ reporter activity in PC12 – cell-based, unstimulated, primary screen (AID 1145); details: no forskolin, luminescence, 4.5 h, higher = more signal, called active from +8 up or from −8 down
# [5] = forskolin-driven CRE-LacZ activity in PC12 – cell-based, CRE-LacZ reporter, forskolin-stimulated, primary screen (AID 1146); details: luminescence, 4.5 h, higher = more signal, called active from +8 up or from −8 down;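 note: PC12 cells with 6xCRE LacZ reporter stimulated by forskolin 10 µM; beta-galactosidase reporter signal reflecting CREB driven transcription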
# [6] = molecular target: Streptavidin (Streptomyces avidinii) (UniProt P22629); experiment: compounds binding control protein streptavidin – biophysical, small-molecule microarray, 635/667 nm fluorescence, artefact control for SMM compound annotation, primary screen (AID 1147); details: higher = more signal;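 note: signal reflects streptavidin binding to arrayed compounds as a control protein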
# [7] = probe aInhba binding on compound microarray – biochemical, small-molecule microarray, 635/667 nm fluorescence, primary screen (AID 1148); details: higher = more signal;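 note: score merges 667nm spot fluorescence with signal-to-noise for antibody binding to printed compounds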
# Torsin-1A (Homo sapiens) [8] = molecular target: Torsin-1A (Homo sapiens) (UniProt O14656); experiment: TOR1A wild-type binding on microarray – cell lysate, small-molecule microarray, lysate, 635/667 nm, primary screen (AID 1149); details: COS7 hTOR1A-WT lysate, 635 nm fluorescence, higher = more signal
# Torsin-1A (Homo sapiens) [9] = molecular target: Torsin-1A (Homo sapiens) (UniProt O14656); experiment: torsin A mutant lysate binding on microarrays – cell lysate, small-molecule microarray, COS7 lysate, 635/667 nm fluorescence, primary screen (AID 1150); details: COS7 hTOR1A mutant lysate, 635 nm fluorescence, higher = more signal;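 note: score pools 667 nm emission and signal to noise measuring lysate protein binding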
# [10] = tested on: Sonic hedgehog protein (Shh); experiment: Sonic hedgehog microarray binding compounds – biochemical, small-molecule microarray, 635/667 nm fluorescence, primary screen (AID 1151); details: 635 nm fluorescence, higher = more signal;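 note: Shh protein binding to compounds spotted on small-molecule microarray slides; score combines spot fluorescence intensity with signal-to-noise across triplicate slides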
# Sequence of Streptavidin (Streptomyces avidinii) (P22629 whole entry, looked up): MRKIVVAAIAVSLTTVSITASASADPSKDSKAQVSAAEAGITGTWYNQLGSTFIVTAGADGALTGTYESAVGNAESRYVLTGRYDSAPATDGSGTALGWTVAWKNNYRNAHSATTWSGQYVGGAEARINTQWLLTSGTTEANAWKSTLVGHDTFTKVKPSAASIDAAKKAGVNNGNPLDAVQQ
# Sequence of Torsin-1A (Homo sapiens) (O14656 whole entry, looked up): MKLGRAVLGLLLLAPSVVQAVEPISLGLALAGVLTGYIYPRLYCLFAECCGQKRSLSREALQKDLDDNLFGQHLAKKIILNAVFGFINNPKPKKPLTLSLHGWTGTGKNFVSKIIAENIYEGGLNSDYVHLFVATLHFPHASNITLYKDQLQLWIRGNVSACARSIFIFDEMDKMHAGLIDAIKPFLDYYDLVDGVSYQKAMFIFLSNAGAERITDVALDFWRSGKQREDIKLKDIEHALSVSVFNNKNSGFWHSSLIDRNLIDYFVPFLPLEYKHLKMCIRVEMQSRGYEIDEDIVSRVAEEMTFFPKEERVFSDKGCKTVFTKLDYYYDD
SMILES,composite z-score [1],z-score [2],z-score [3],z-score [4],z-score [5],composite z-score [6],composite z-score [7],composite z-score (Torsin-1A (Homo sapiens) [8]),composite z-score (Torsin-1A (Homo sapiens) [9]),composite z-score [10]
CN1C(=O)C2C=CC(C(O)C3CC=CCC3)N(NC(=O)OC(C)(C)C)C2C1=O (stereo not given),0.154,0.248 (inactive),0.0321 (inactive),0.626 (inactive),0.257 (inactive),1.15,0.0301,0.665,1.12,0.737
C#CCN(CC1=CCCCC1)[C@H](c1ccccc1Br)[C@@H](O)Cc1ccccc1,-0.0365,-1.5 (inactive),0.0281 (inactive),2.21 (inactive),0.219 (inactive),-0.949,-0.159,1.07,0.962,-0.515
C[C@@]1([C@@H](NC(=O)c2ccccc2)c2ccc(-c3ccccc3)cc2)C[C@H]1C1CCCCC1,0.367,0.147 (inactive),-0.232 (inactive),0.201 (inactive),0.957 (inactive),1.1,0.333,0.0627,-0.0293,-1.1
[N-]=[N+]=NCc1ccccc1[C@@H]1OC(c2ccc(OCCCO)cc2)=N[C@]1(CCS(=O)(=O)c1ccccc1)C(=O)NCCN1CCOCC1,0.808,-0.31 (inactive),-0.174 (inactive),1.24 (inactive),-1.16 (inactive),0.81,0.285,2.1,1.9,0.615
C=CC[C@]12N=C(c3ccc(OCCCO)cc3)O[C@H]1c1ccccc1N(Cc1ccccc1)C2=O,0.373,-3.92 (inactive),0.71 (inactive),-0.389 (inactive),-1.64 (inactive),-0.255,0.153,0.35,1.04,0.351
C=CCC(OC(C)=O)[C@@H]1[C@@H](N(Cc2cccc3ccccc23)C(=O)c2ccc(-c3ccccc3)cc2)c2cc(OCCCO)ccc2N1C(=O)Cc1ccc(OC)cc1 (stereo not given in full),0.36,-0.454 (inactive),-0.266 (inactive),-0.491 (inactive),0.117 (inactive),0.311,0.0018,0.0276,-0.265,0.179
COC(=O)[C@@]1(Cc2ccc(OC)cc2)[C@H]2c3cc(C(=O)N(C)C)n(CCN4CNCC4=O)c3C[C@H]2CN1C(=O)c1ccccc1,0.0523,-0.582 (inactive),0.726 (inactive),-0.754 (inactive),-0.403 (inactive),0.494,-0.0736,-0.322,-0.502,-2.07
CCC(CC)C(O)C1C=CC2C(=O)N(C)C(=O)C2N1Nc1ccccc1 (stereo not given),0.334,0.667 (inactive),-0.625 (inactive),0.822 (inactive),-0.214 (inactive),1.48,0.288,0.551,0.235,-0.09
C#CCN(Cc1ccccc1Br)C(/C=C/c1ccccc1)CO (stereo not given),-0.15,-4.79 (inactive),0.825 (inactive),5.19 (inactive),-1.04 (inactive),-0.175,-0.283,0.0428,-0.653,-0.0683
COC(=O)C=C(CC(O)c1cccc(Cl)c1)OC (stereo not given),0.321,-2.41 (inactive),-0.179 (inactive),-0.116 (inactive),-0.809 (inactive),0.307,1.09,0.208,1.11,-0.425
COc1ccc([Si](C)(C)[C@@H]2[C@@H](CC(=O)N3Cc4ccccc4C[C@H]3CO)O[C@]3(C(=O)N(C)c4c(Br)cc(C)cc43)[C@H]2C)cc1,0.251,-5.91 (inactive),-1.41 (inactive),6.12 (inactive),0.0739 (inactive),0.813,-0.0645,1.01,1.19,2.14
C=C(CCCC)C(=O)CC[C@H](OC(C)=O)c1cccc(OCCO)c1,-0.247,-3.51 (inactive),0.428 (inactive),0.914 (inactive),-0.057 (inactive),-0.613,-0.183,-0.576,-0.132,0.103
O=C(NCC(F)(F)F)[C@@H]1c2ccccc2C(=O)N(C2CCCCC2)[C@H]1c1ccc(CO)cc1,-0.107,-1.51 (inactive),0.795 (inactive),0.299 (inactive),-0.258 (inactive),0.0656,-0.0422,0.252,-0.287,-0.376
COC(=O)[C@@]1(Cc2ccc(F)cc2)[C@@H]2[C@@H](CC(=O)[C@H]2CC(=O)C(=O)N(C)C)CN1C(=O)c1ccccc1,0.618,-2.42 (inactive),0.215 (inactive),0.576 (inactive),0.245 (inactive),1.91,0.242,0.447,0.884,-0.552
CC(C)C(CO)N1C(=O)[C@@H]2[C@H]3C(=O)OCC=C[C@H]3OC23C=CCN(C(C)C)C(=O)[C@@H]13 (stereo not given in full),-0.3,-0.602 (inactive),-0.1 (inactive),-0.757 (inactive),-0.681 (inactive),-0.629,-0.0963,-0.543,-0.374,0.841
CN1C(=O)C2C=CC(C(O)c3ccc(-c4ccccc4)s3)N(N(c3ccccc3)c3ccccc3)C2C1=O (stereo not given),0.123,-0.0598 (inactive),-0.468 (inactive),-0.14 (inactive),-0.101 (inactive),1.14,0.12,0.91,-0.0126,0.409
COc1ccc(C(O)C2C=CC3C(=O)N(c4ccccc4)C(=O)C3N2Nc2ccc(C(C)C)cc2)cc1OCc1ccccc1 (stereo not given),0.409,-0.0843 (inactive),-2.09 (inactive),1.4 (inactive),-0.465 (inactive),1.89,0.341,0.385,0.554,0.55
C=C(CCCC)/C(=C/C[C@@H](OC(C)=O)c1ccccc1OCCO)c1cnc2ccccc2c1,0.0953,-1.6 (inactive),-0.131 (inactive),2.02 (inactive),-0.185 (inactive),-0.0227,-0.0736,1.11,-0.438,1.02
C=CCOC(=O)[C@H]1[C@@H]2C(=O)O[C@@H](c3ccccc3)[C@@H](c3ccccc3)N2[C@@H](c2ccc(OCCOC(=O)[C@H]3C[C@H]4C(=O)N5CCC[C@H]5C(=O)N4[C@H]3c3ccc(O)cc3)cc2)[C@]12C(=O)Nc1ccccc12,0.753,-0.568 (inactive),-0.696 (inactive),0.415 (inactive),-0.702 (inactive),0.116,-0.217,0.874,1.1,1.8
COCCOC(=O)N1C(=O)[C@@]2(c3cc(C#CCCO)ccc31)[C@H](C(=O)Nc1nc3ccccc3s1)[C@H]1C(=O)O[C@H](c3ccccc3)[C@H](c3ccccc3)N1[C@@H]2c1ccc(OCCO)cc1,0.281,-0.224 (inactive),-1.05 (inactive),-1.14 (inactive),-0.432 (inactive),1.06,0.138,0.367,1.42,1.56
O=C1O[C@H](c2ccccc2)[C@H](c2ccccc2)N2[C@H]1[C@@H](C(=O)Nc1nc3ccccc3s1)[C@]1(C(=O)Nc3ccc(C#CC4(O)CCCCCC4)cc31)[C@H]2c1ccc(OCCO)cc1,0.248,-1.04 (inactive),-1.88 (inactive),-0.402 (inactive),0.858 (inactive),1.18,0.284,0.401,1.01,1.68
CCCCCC1=C2CNC(CCC)(C(=O)OC)C=C2C(C)C1=O (stereo not given),0.0324,-0.86 (inactive),0.617 (inactive),-0.751 (inactive),0.974 (inactive),0.441,0.345,-0.449,0.0188,0.368
CC(=O)NCCCC[C@@H]1NC(=O)[C@@H]2C[C@H](C(=O)NCCCCCCNC(=O)CS)[C@H](c3cccc(OCCO)c3)N2C1=O,0.611,0.206 (inactive),-1.05 (inactive),0.135 (inactive),-0.67 (inactive),-0.088,-0.179,0.442,0.669,1.63
C=CC[C@@]1(C(=O)NCc2ccccc2)N=C(c2ccc(OCCCO)cc2)O[C@@H]1c1ccccc1N=[N+]=[N-],0.465,-2.73 (inactive),-0.291 (inactive),3.85 (inactive),0.34 (inactive),1.15,0.174,1.23,0.762,-0.245
C=CCNC(=O)[C@@H]1[C@H]2C(=O)O[C@H](c3ccccc3)[C@H](c3ccccc3)N2[C@H](c2ccc(OCCO)cc2)[C@@]12C(=O)Nc1ccc(C#Cc3ccc(OC)cc3)cc12,0.233,-4.16 (inactive),-0.486 (inactive),-0.195 (inactive),0.236 (inactive),1.01,0.0125,0.406,0.602,1.64
COCC(=C=CC[C@H](O)c1ccccc1OCCO)C[C@H](O)c1cc(Cl)cc(Cl)c1O,0.626,-8.22 (active),0.421 (inactive),24.4 (active),-0.753 (inactive),0.423,-0.0877,-0.256,1.72,1.37
C[N+](C)(C)CCCCNC(=O)[C@H]1C[C@H]2C(=O)N[C@@H](Cc3ccccc3)C(=O)N2[C@H]1c1ccc(O)cc1,0.134,0.0641 (inactive),0.0228 (inactive),0.143 (inactive),0.465 (inactive),-0.455,0.106,0.81,0.513,2.04
O=C1O[C@H](c2ccccc2)[C@H](c2ccccc2)N2[C@H]1[C@@H](C(=O)N1CCN(c3ncccn3)CC1)[C@]1(C(=O)Nc3ccc(C#CC4=CCCCC4)cc31)[C@H]2c1ccc(O)cc1,-0.019,-2.01 (inactive),-0.134 (inactive),0.155 (inactive),-0.196 (inactive),1.08,-0.0448,0.268,0.839,1.13
CCCC[C@@H]1C[C@H]1[C@@H](NC(=O)c1ccco1)c1ccc(C(=O)OC)cc1,-0.195,-1.88 (inactive),-0.333 (inactive),0.0075 (inactive),1.58 (inactive),0.564,-0.154,-0.708,-0.319,-1.47

# From PubChem BioAssay
